Screening results as filed in PubChem.
NADH enzymes – inhibition of NAD/NADH coupling enzymes, library profiling; coupled PK/LDH NADH assays, four targets; IC50, µM (highest dose often 10 µM), inactives show top-dose inhibition; 0.02% of 65,000 active; AID 774;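 active = single-dose screening hits from any of four coupled enzyme assays that gave an IC50 when retested across doses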;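 also: the DPM-DC format reads NADH fluorescence rather than 340 nm absorbance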
PMK inhibit – S. pneumoniae PMK inhibition; purified PMK, PK/LDH-coupled NADH absorbance 340 nm; inhibition, % at 10 µM; 0.49% of 65,000 active;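 active = top-ranked compounds by inhibition in the single 10 µM screen, taking a fixed number of the strongest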;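 also: 0% = full reaction with DMSO carrier and 100% = background rate without enzyme reaction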
DPM-DC inhibit – inhibitors of Streptococcus pneumoniae diphosphomevalonate decarboxylase | purified DPM-DC, PK/LDH coupled NADH fluorescence | calls only at 10 µM | 0.49% of 65,000 active;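 active = the 320 compounds with the highest percent inhibition in the single-dose primary screen, excluding strongly autofluorescent ones, cut at about 32% in these data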;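 also: kinetic rate of NADH fluorescence loss reporting ADP formed by the decarboxylase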
MK inhibit – inhibitors of Streptococcus pneumoniae mevalonate kinase | purified MK, PK/LDH-coupled NADH absorbance 340 nm | inhibition, % at 10 µM | 0.48% of 65,000 active | AID 555;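 active = ranked among the strongest by inhibition in the single 10 µM screen, a fixed top-ranked set picked for dose follow-up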
Fluor 339 460 – intrinsic fluorescence of library compounds, ex339/em460 – biochemical, MLSMR library, data from DPM-DC assay, artefact control, profiling panel; fluorescence fold increase at 10 µM; 5.5% of 65,000 active; compound autofluorescence, ex339/em460 nm, NADH buffer; hits give high values; 1 = no-compound wells, NADH background;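 active = at 10 µM, mean starting fluorescence two-fold or more over control wells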;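 also: signal is the first read of a kinetic run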
Abs 340nm – compounds absorbing at 340 nm; compound absorbance at 340 nm, fold over control; fold change at 10 µM; 65,000 tested, under 10 active;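 active = at 10 µM dose, initial 340 nm absorbance at least 2 fold that of control wells; inactive = change under 2 fold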;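 also: initial absorbance extrapolated from kinetic A340 decline of NADH oxidation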
* hit, by the source's call; i = inactive; x = not tested or not shown; + = active, no number. A selection: hits, their analogues and other compounds. The true share with any hit is near 6.5%.

SMILES	NADH enzymes	PMK inhibit	DPM-DC inhibit	MK inhibit	Fluor 339 460	Abs 340nm
c1csc(-c2csc3nc(CN4CCOCC4)nc(NCc4ccc5c(c4)OCO5)c23)c1	6%	14	i	2	0.96	1
CCCCn1c(SCC(=O)NCc2ccco2)nc2ccc(N3CCOCC3)cc2c1=O	12%	3	i	3	3.8*	1.1
COc1ccc(CC(NC(C)=O)C(=O)NC2CCN(c3nc(C)cc(C)c3C#N)CC2)c(OC)c1 (stereo not drawn)	3%	0	i	31	2*	1
C[C@@H]1C[C@H](O)c2cc(Cl)ccc2N1	4%	13	i	9	1	0.99
Cc1cc2n(n1)C(c1ccsc1)Nc1ccccc1-2 (stereo not drawn)	9%	5	i	0	2.4*	1
CC(=O)c1cc2c(cc1NC(=O)CSc1nc3ccccc3o1)OCO2	15%	7	i	11	2.4*	1
CCCOc1ccccc1C1NC(=O)NC(C)=C1C(=O)OCCOCC (stereo not drawn)	2%	3	i	2	1.1	0.99
O=c1[nH]c2ccccc2nc1-c1cccs1	6%	11	x	0	4.9*	1.1
COc1ccc2oc(=O)c(-c3nc(C)cs3)cc2c1	7%	0	x	13	2.2*	1
c1csc(-c2nnsc2-c2nc3ccccc3[nH]2)c1	3%	8	i	2	1.2	1
CCN1CCCC1CNC(=O)c1cc(NC(C)=O)c(N(C)C)cc1OC (stereo not drawn)	8%	14	i	9	1.1	1
CCc1cc(=O)oc2c(C)c(O)c(CN3CCCCC3)cc12	9%	8	x	10	3.9*	1.2
CC1CCCC(C)N1CCNC(=O)C1CCN(S(=O)(=O)N2CCCCC2)CC1 (stereo not drawn)	4%	8	i	0	1	1
CN(C(=O)C1CCCO1)c1nnc(-c2ccncc2)s1 (stereo not drawn)	3%	8	x	4	2.6*	0.99
CC1OC(Nc2cccc3ccccc23)C(O)C(O)C1O (stereo not drawn)	8%	2	x	13	2.1*	1
O=C(CCn1cccc1)NCCc1ccc(Cl)cc1	3%	9	i	1	1.1	1
CCSc1ccccc1C(=O)NCc1ccc2c(c1)OCO2	3%	0	i	8	1.1	1.1
Cc1cc(-c2ccccc2)nc2cc(C(N)=O)nn12	8%	3	+	13	2*	1
CCN(CC)c1ccc(C2C(C(=O)OCCOC(C)C)=C(C)NC3=C2C(=O)CCC3)cc1 (stereo not drawn)	4%	0	i	0	1.4	1.1
CCCCn1c(SCC(=O)Nc2cc(C)on2)nc2ccccc2c1=O	4%	11	i	0	1.3	1
Nc1nnc(SCC(=O)NCc2ccc3c(c2)OCO3)s1	5%	7	i	7	1.1	1
COc1ccc(N2C(C)=CS/C2=C(/C#N)c2nnc(N3CCOCC3)n2-c2ccccc2)cc1	72%	74*	+	78*	1.1	1.2
CCN(Cc1cc2cc(OC)ccc2[nH]c1=O)C(=O)Cc1ccc(OC)cc1	1%	3	i	6	2.4*	1
CN1CCc2nc(SCC(=O)Nc3ccc(F)cc3)c(C#N)cc2C1	5%	6	i	3	1.3	0.99
O=C(Nc1ccc(F)cc1F)NC1CC(=O)N(Cc2ccccc2)C1 (stereo not drawn)	3%	7	i	10	1.1	1
SMILES	NADH enzymes	PMK inhibit	DPM-DC inhibit	MK inhibit	Fluor 339 460	Abs 340nm
COC(=O)c1sc2nc(N3CCCCC3)c3c(c2c1N)CC(C)(C)N(C)C3	1%	2	x	0	2.3*	1.1
Cc1ccc(NC(=O)c2cc(NC(=O)c3ccco3)ccc2N2CCCCC2)cc1	2%	1	x	3	2.1*	1.1
CCOC(=O)CNC(=O)Nc1cc(C(C)(C)C)nn1-c1ccccc1	2%	0	i	6	1.2	1
CC1(C)CC(=O)C2=C(C1)Nc1ccccc1NC2c1ccccn1 (stereo not drawn)	8%	16	i	6	0.99	1.2
CCN(CC)CCCN1C(=O)C(=O)/C(=C(/O)c2ccc3c(c2)CC(C)O3)C1c1cccnc1 (stereo not drawn)	1%	4	i	0	1.1	1
CCOC(=O)N1CCC(NC(=O)c2ccc3c(c2)sc2nc(-c4ccccc4)cn23)CC1	8%	11	i	12	2*	0.98
CCOC(=O)C1CCN(S(=O)(=O)c2ccc3c4c(cccc24)C(=O)N3)CC1	7%	8	x	5	2.1*	1.1
COc1ccc(C2C=C(c3ccccc3)Nc3nc(CCCO)nn32)cc1 (stereo not drawn)	9%	17	x	1	4.9*	1.1
Cc1c(O)c(CN2CCCC2)cc2c3c(c(=O)oc12)CCC3	11%	13	x	9	3.7*	1.1
COc1ccc(NC(=O)NCCCN2CCc3ccccc3C2)cc1	4%	2	i	10	1.1	0.99
CCOc1ccc2[nH]c(=O)c(CN(Cc3cccnc3)C(=O)Nc3ccccc3OC)cc2c1	6%	1	i	1	2*	1.2
CCOC(=O)c1[nH]c2ccc(OC)cc2c1NC(=O)CCN1CCc2ccccc2C1	5%	4	x	6	2.3*	1.1
CCCOc1ccc(-c2nnc(-c3ccco3)o2)cc1	7%	5	i	15	2.2*	1
COC(=O)c1ccccc1NC(=O)c1cc2ncc(Br)cn2n1	10%	5	i	13	2.1*	1.1
COC(=O)CSc1nc2nc(C)cc(C)n2n1	5%	2	i	7	1	0.97
CC1(C)Cc2nc3oc4c(N(CCO)Cc5ccccc5)ncnc4c3cc2CO1	7%	4	i	8	2.4*	1
CCOC(=O)C1=C(C)NC2=C(C(=O)C(C(=O)OCC)C(c3ccco3)C2)C1c1ccccn1 (stereo not drawn)	7%	8	x	6	3.6*	1.1
CCOC(=O)c1sc(N(Cc2ccccc2)C(=O)CSc2nnc(C3CC3)n2N)nc1C	7%	15	i	0	1.1	1
CCC(=O)Nc1c(-c2ccc(OC)cc2)c(=O)c2ccccc2n1C	7%	8	x	6	3.8*	1.1
Cc1cccn2c(=O)c3cc(C(=O)NCc4ccco4)c(=N)n(CCOCCO)c3nc12	9%	17	x	0	5*	1
CC(=O)Oc1ccccc1-c1nc(C)nc(N(C)C(C)=O)n1	3%	0	i	1	1.1	1.1
CCC(C)c1c(O)nc(SCC(=O)c2ccccc2)[nH]c1=O (stereo not drawn)	2%	0	i	6	1.2	1
CCc1cc2c(=O)c(-c3nc4ccccc4n3C)c(C)oc2c(CN2CCOCC2)c1O	5%	5	x	4	2.1*	1.1
COc1cc(OC)c(-c2nnc(-c3ccc(OC)c(OC)c3OC)o2)cc1OC	13%	19	x	7	2.1*	1.2
CCOC(=O)N1CCN(C(=O)c2cn(C)c(=O)c3c2c2ccccc2n3C)CC1	12%	19	i	4	3.5*	1.1
CCOc1cc(C2NC(=O)N(C)C(C)=C2C(=O)OC)cc(Br)c1O (stereo not drawn)	1%	3	i	6	1	0.99
